A selection: hits, their analogues and other compounds. The true share with any hit is near 4.6%.
Marburg entry inh: Marburg virus entry inhibition; Marburg virus pseudotyped entry inhibition, cell reporter; AID 540276; actives 1.8% (n = 300,000); Potency, µM (titrated, usually from 37.8 µM), for inactives: at the highest dose activity change, negative = inhibition, most hits filed as inhibitors; calls by dose curve; tested in HEK293 cells
Vaccinia mCherry: inhibitors of vaccinia virus infection (mCherry reporter signal) | Vaccinia virus mCherry reporter infection, fluorescence | Potency, µM (top dose mostly 36.5 µM), for the others: at the top dose activity change, negative = inhibition, actives largely listed as inhibitors | actives 0.63% (n = 310,000) | AID 720579; calls by dose curve; tested in A549 cells; further: nearly all actives have a fitted effect of over 35% in size
Vaccinia Venus: vaccinia inhibition (Venus reporter). Vaccinia virus Venus reporter expression, fluorescence. Potency, µM (top dose mostly 36.5 µM), for the others: top-dose activity change, negative = inhibition, usual class: inhibitors. actives 0.46% (n = 330,000); calls by dose curve; tested in A549 cells; further: nearly all actives have a fitted effect of over 30% in size
LASV entry inh: inhibitors of Lassa virus binding or cell entry; Potency, µM (doses to about 37.9 µM), for inactives: at the highest dose activity change, negative = inhibition, usual class: inhibitors; AID 540256; Lassa virus pseudotype entry inhibition, cell reporter; actives 1.2% (n = 300,000); calls by dose curve; tested in HEK293 cells; further: nearly all actives have a fitted effect of over 50% in size
HCV inhibitor: HCV inhibition; Potency, µM (doses to about 41.8 µM), for the others: at the highest dose activity change, negative = inhibition, usual class: inhibitors; AID 651820; actives 3.4% (n = 340,000); Huh7.5.1 HCVcc-Cre infection, luciferase reporter, 44 h; active means well fitted inhibition curve with a large enough effect; inconclusive means small, poorly fitted or top-dose-only effect, or another doubt; inactive means no such curve, though single readings can be large or run the other way
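Seed cells (1,000/well) for 4 h; treat with compound and infect with HCVcc-Cre, moi about 0.5. Incubate 44 h, then detect luciferase activity.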
* marks the source's active call; other numbers are inactive results; i = inactive; ? = inconclusive; · = no result shown; [ ] = remark or other dose. On the % scale 0 is the no-effect control and ±100 the full control effect; potency means the concentration at half of the fitted maximal effect.

SMILES | Marburg entry inh | Vaccinia mCherry | Vaccinia Venus | LASV entry inh | HCV inhibitor
CC(=O)Nc1cccc(-c2csc(Nc3ccc(Cl)cn3)n2)c1 | · | -3.5% | ? | · | 11.2µM*
COCC(=O)Nc1cc(C(=O)N2CCc3c(Cl)cccc3C2)c2c(c1)nc(-c1ccncc1)n2C | · | i | 0.0% | · | ·
COc1ccc(CCN(C)c2ncnc3sccc23)cc1OC | · | · | · | · | 10µM*
COc1ccc(CN(C)c2ncnc3sccc23)c(OC)c1OC | ? | -4.8% | ? | ? | 11.2µM*
CC(C)N(C(=O)[C@H]1CC(CC(=O)NCC23CC4CC(CC(C4)C2)C3)C(=O)N2CCc3c([nH]c4ccccc34)[C@]12C)C(C)C (stereo partly drawn) | · | ? | ? | · | 3.16µM*
COc1ccc(CNc2ncnc3sccc23)cc1OC | -24.4%[46.1 µM] | -23.7% | -2.6% | ? | 6.31µM*
COc1ccc2[nH]c3c(c2c1)CCN=C3C | · | i | -21.1% | · | 2.82µM*
CCn1c(SCC(=O)Nc2c(C)cccc2C)nnc1-c1nonc1NC(C)=O | -7.6%[46.1 µM] | -6.2% | -4.8% | -2.9%[46.1 µM] | ·
Cc1ccccc1NC(=O)N1CCCC(c2nc(-c3ccc(C(C)C)cc3)no2)C1 (stereo not drawn) | ? | · | · | ? | 12.6µM*
O=[N+]([O-])c1ccc(C(O)CN2CCOCC2)cc1 (stereo not drawn) | 14.9%[46.1 µM] | 11.9% | -3.8% | 4.0% | 7.8%
CCOc1ccc(C(C(=O)NCC2CCCO2)N(C(=O)c2snc(C(N)=O)c2N)c2cccc(F)c2)cc1 (stereo not drawn) | ? | -16.0% | -8.6% | ? | -25.1%
COc1ccc2c(c1)OC(C)CN(CCC(=O)NCC1OCCc3ccccc31)C2 (stereo not drawn) | · | -15.4% | -7.2% | · | ·
CCOC(=O)C1CCN(C(=O)C2CCN(c3nnc(C)c4c(C)n(-c5ccccc5)nc34)CC2)CC1 | · | -4.3% | -8.8% | ? | ·
Cc1oc(-c2ccccc2NC(=O)c2cccnc2)nc1CNC(=O)c1ccc(N(C)C)cc1 | · | -8.0% | -1.7% | · | ·
Cc1cc(Oc2ccccc2)nc(C#N)n1 | · | i | -8.5% | · | ·
COc1ccc(OC(=O)c2nc(SCc3ccccc3F)ncc2Cl)cc1 | ? | 5.5% | 1.0% | 26.1%[46.1 µM] | ·
COc1ccc(N2CCN(C(=S)Nc3ccccc3)CC2)cc1 | ? | -18.3% | -7.0% | ? | -10.5%
Cc1cc(C)cc(N(C(=O)c2snc(C(N)=O)c2N)C(C(=O)NCC2CCCO2)c2cccs2)c1 (stereo not drawn) | ? | -23.0% | -12.5% | ? | 11.2µM*
CN(Cc1ccccc1F)c1ncnc2sccc12 | ? | i | -9.8% | ? | ?
O=S(=O)(c1ccccc1)N1N=C(c2ccc(Br)cc2)CC1c1ccco1 (stereo not drawn) | · | i[7.34 µM] | 0.0%[7.34 µM] | · | ?
CCOc1ccc(C(C(=O)NCC2CCCO2)N(C(=O)c2snc(C(N)=O)c2N)c2ccccc2F)cc1 (stereo not drawn) | ? | -2.9% | -12.4% | 7.08µM* | ?
COc1ccc(-c2nc3ccccc3nc2-c2ccc(OC)c(OC)c2)cc1OC | · | · | · | · | -22.6%
CN(Cc1cccs1)c1ncnc2sccc12 | -36.8% | · | · | -22.6% | 11.2µM*
COCCCNC(=O)C[C@H]1C[C@H](C(=O)N(C(C)C)C(C)C)[C@@]2(C)c3[nH]c4cc(-c5ccco5)ccc4c3CCN2C1=O | -5.7% | ? | -25.5% | · | -7.0%[8.37 µM]
CCc1cccc2c(=O)c(C(=O)NCCN3CCOCC3)c[nH]c12 | 8.0% | · | · | -7.8% | 10µM*
SMILES | Marburg entry inh | Vaccinia mCherry | Vaccinia Venus | LASV entry inh | HCV inhibitor
CC(C)Cc1cc(C(=O)NCC2Cc3cc(F)cc(-c4ccccn4)c3O2)no1 (stereo not drawn) | · | -4.5% | -0.4% | · | ·
CC(=O)Nc1ccc(-c2csc(Nc3ccc(Cl)cn3)n2)cc1 | ? | -29.6% | ? | -23.9% | ?
O=[N+]([O-])c1ccc(Oc2ccc(S(=O)(=O)N3CCOCC3)cc2)cc1 | ? | ? | -0.3% | ? | 11.2µM*
N#C/C(C(=O)NCc1ccccc1)=C1\S[C@H](CCO)C(=O)N1c1ccccc1 | -5.1%[46.1 µM] | · | · | · | ·
Cc1ccc2cc(C3CC(c4ccco4)=NN3S(=O)(=O)c3ccccc3)c(Cl)nc2c1 (stereo not drawn) | 2.59µM* | · | · | 16.4µM* | -3.3%
Cc1ncc2c(c1CNS(=O)(=O)N(C)C)CCN(C(=O)c1ccc(-c3ccc(F)cc3)cc1)C2 | · | -9.1% | 1.8% | · | ·
COc1ccc(-c2cc3ccccc3nc2N)cc1OC | · | · | · | · | 11.2µM*
O=[N+]([O-])c1ccc(S(=O)(=O)CC(CN2CCOCC2)N2CCOCC2)cc1 (stereo not drawn) | ? | ? | ? | ? | 11.2µM*
CCOC(=O)c1cnc2c(C)cccc2c1NCc1ccco1 | -12.8% | i | -5.7% | 12.0% | 11.2µM*
CC(C)N(C(=O)[C@H]1C[C@H](CC(=O)NCC23CC4CC(CC(C4)C2)C3)C(=O)N2CCc3c([nH]c4cc(-c5ccco5)ccc34)[C@]12C)C(C)C | · | 28.2µM* | ? | · | 4.5%
CC(=O)Nc1cccc(-c2csc(Nc3cc(C)ccn3)n2)c1 | ? | ? | ? | 5.5% | ?
CC(=O)Nc1cccc(-c2csc(Nc3ccccn3)n2)c1 | ? | -14.1% | -21.9% | ? | 11.2µM*
O=c1[nH]cn[nH]1 | · | -1.0% | -6.2% | · | 0.562µM*
CC(=O)c1ccc(N2CCN(C(=O)c3ccc(-c4ccccc4)cc3)CC2)cc1 | -22.2%[46.1 µM] | i | -9.3% | ? | 3.8%
O=S(=O)(c1ccccc1)N1N=C(c2ccc(O)cc2)CC1c1ccco1 (stereo not drawn) | · | · | · | · | 10µM*
CC(=O)c1ccc(N2CCN(C(=S)Nc3ccc(Oc4ccccc4)cc3)CC2)cc1 | ? | ? | -24.5% | ? | 4.47µM*
COc1ccccc1N1CCN(c2nc(CNC(=O)c3cc(C)oc3C)nc3ccccc23)CC1 | · | -13.0% | -4.9% | · | ·
CCCNC(=O)N1C2=NC(C(=O)OC)=C(C(=O)OC)[C@@H]3N(C)c4ccccc4[C@]23C[C@H]1C(=O)OC | 6.7%[14.2 µM] | · | · | · | ·
CC(=O)c1ccc(N2CCN(C(=O)c3cccc(Oc4ccccc4)c3)CC2)cc1 | ? | -12.2% | -23.9% | 3.16µM* | -28.5%
O=C(Nc1ccc(Cl)cc1)Nc1ccc2c(c1)N1CCN=C1S2 | -22.5% | -21.0% | ? | ? | 10µM*
NC(=O)c1nsc(C(=O)N(c2ccccc2)C(C(=O)NCC2CCCO2)c2cccs2)c1N (stereo not drawn) | ? | · | · | ? | -5.2%
Cc1ccc(C(C(=O)NCC2CCCO2)N(C(=O)c2snc(C(N)=O)c2N)c2ccc3c(c2)OCCO3)cc1 (stereo not drawn) | ? | -4.0% | -10.1% | 6.31µM* | ?
CC(C)c1ccc(-c2noc(C3CCCN(C(=O)c4ccc(F)cc4F)C3)n2)cc1 (stereo not drawn) | ? | · | · | ? | 11.2µM*
COc1ccc(OC)c(-c2cc(Cl)c3c(c2)CC(CNC(=O)/C=C/c2ccccn2)O3)c1 (stereo not drawn) | · | -2.0% | -8.3% | · | ·
CCOc1ccccc1NC(=O)CN(C)S(=O)(=O)c1ccc2nc(C)sc2c1 | -14.3%[46.1 µM] | -17.4% | -14.3% | 20.8%[46.1 µM] | ·
